We go through 37 compounds from PubChem BioAssay AID504710 (Sanford-Burnham Center for Chemical Genomics, 2011).

A number with no mark means an inactive call. The source made the active and inactive calls.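 Rule for the calls: active = inhibition reaching about 16% in any single replicate (limit read from the data); inactive = the rest.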

Sequence of Hexokinase HKDC1 (Homo sapiens) (Q2TB90 whole entry, looked up): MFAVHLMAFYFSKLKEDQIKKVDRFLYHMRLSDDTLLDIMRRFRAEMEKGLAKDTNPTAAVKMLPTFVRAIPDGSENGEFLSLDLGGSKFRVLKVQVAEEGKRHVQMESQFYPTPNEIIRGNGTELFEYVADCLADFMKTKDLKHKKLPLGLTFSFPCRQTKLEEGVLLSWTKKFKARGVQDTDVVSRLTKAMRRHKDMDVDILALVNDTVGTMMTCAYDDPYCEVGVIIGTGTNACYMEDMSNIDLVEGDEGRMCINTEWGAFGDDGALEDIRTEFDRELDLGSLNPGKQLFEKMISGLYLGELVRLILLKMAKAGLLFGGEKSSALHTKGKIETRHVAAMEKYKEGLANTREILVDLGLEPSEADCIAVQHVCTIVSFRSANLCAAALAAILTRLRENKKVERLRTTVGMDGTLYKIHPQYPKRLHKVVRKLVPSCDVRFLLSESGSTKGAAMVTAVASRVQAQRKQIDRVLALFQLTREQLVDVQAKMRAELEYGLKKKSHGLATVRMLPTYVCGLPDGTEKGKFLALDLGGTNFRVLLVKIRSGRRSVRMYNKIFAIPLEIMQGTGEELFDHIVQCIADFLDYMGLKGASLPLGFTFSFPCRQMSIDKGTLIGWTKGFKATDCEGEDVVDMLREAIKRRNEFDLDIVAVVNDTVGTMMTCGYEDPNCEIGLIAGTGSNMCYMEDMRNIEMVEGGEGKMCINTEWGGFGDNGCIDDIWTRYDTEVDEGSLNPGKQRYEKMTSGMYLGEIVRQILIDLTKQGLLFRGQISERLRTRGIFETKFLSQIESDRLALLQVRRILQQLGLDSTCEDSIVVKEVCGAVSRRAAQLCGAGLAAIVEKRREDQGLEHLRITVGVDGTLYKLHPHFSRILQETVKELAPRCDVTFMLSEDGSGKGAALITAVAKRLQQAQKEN

The assay has as its target Hexokinase HKDC1 (Homo sapiens) (UniProt Q2TB90). The assay is described as follows: HKDC1 hexokinase inhibitors, confirmation, biochemical, single concentration (AID 504710). The settings on record: recombinant HKDC1, G6PDH/diaphorase/resazurin fluorescence; at 20 µM; hits give high values. Background: The colour change of resazurin is a common sign of viable cells or microbes.
Take `Cc1nc2c(c(=O)c3ccccc3n2C)c(=O)n1-c1ccccc1`: the inhibition (usually the relative decrease from the control value, in per cent) was 56% (active). The value for `Cc1nc2c3cc(F)ccc3n(Cc3ccccc3)c2s1` was -61.3%; that for `CN(C)c1ccc(Cc2cc3c(O)ccc(O)c3cc(Cc3ccc(N(C)C)cc3)c2=O)cc1` was 44.7% (active); that for `O=C1C=CC(=O)C(C2=C3C(=O)N(CCc4ccccc4)CC(=O)N3CCC2)=C1` was 70.9% (active).

Take `O=C1C=C(Nc2ccccc2C(=O)O)c2ccccc2C1=O`: the inhibition was 44.3% (active). Regarding `CCCc1nc2oc3c(NCCOCCO)ncnc3c2c2c1COC(C)(C)C2`, the inhibition was 41.7% (active). On to `Cc1ccccc1NC1=C/C(=N\S(=O)(=O)c2ccc(C(=O)O)cc2)c2ccccc2C1=O`, for which the inhibition was 71.3% (active). The value for `COc1ccc(CN2C(=O)c3cccnc3C2O)cc1` (configuration not stated) was 35.8% (active). To `O=C(O)CSc1cc(NS(=O)(=O)c2cccc([N+](=O)[O-])c2)c2ccccc2c1O` belongs 47.9% (active); to `CC(C)(C)c1ccc(-c2csc(NNC3=NCCCCC3)n2)cc1`, -39.4%. The value for `Cc1cc(C)nc(/N=c2/ssnc2Cl)c1` was -84.2%; that for `Cc1ccc(S(=O)(=O)/N=C2/C=C(Sc3ncn[nH]3)C(=O)c3ccccc32)cc1` was 63.3% (active). Turning to `O=C(/C=C/c1cccs1)Nc1scc(-c2ccccc2)c1C(=O)O`, the inhibition is 58.2% (active).

For `CCN(CC)c1ccc2c(c1)oc(=O)c1c(Cl)cc(=O)oc12`, the inhibition is 47.7% (active). The value for `CCc1ccc(S(=O)(=O)/N=C2\C=C(Nc3cccc(C(=O)O)c3)C(=O)c3ccccc32)cc1` was 64.8% (active). `Cc1ccc(-n2c3nc(=O)[nH]c(=O)c-3cc3cc([N+](=O)[O-])ccc32)cc1C`: the inhibition is 65.3% (active). To `CCc1nc2c(c(=O)c3ccccc3n2C)c(=O)n1-c1ccc(F)cc1` belongs 72.7% (active). To `O=S(=O)(O)c1ccc(O)c2cc(Nc3ccccc3)ccc12` belongs 44.1% (active); to `COC1=CC(=O)C(C2CC(=O)c3c(O)cc(O)cc3O2)=CC1=O` (configuration not stated), 39.8% (active). The value for `Cc1ccc(N=Cc2cc(Cc3ccccc3Cl)cc([N+](=O)[O-])c2O)c(O)c1` was 30.2% (active); that for `CCOC(=O)/C=C(\C)Sc1cc(O)c2ccccc2c1O` was 53.6% (active). In the case of `O=c1c2ccccc2nc(/C=C/c2cccnc2)n1CCc1ccccc1`, the inhibition is 38.8% (active). Regarding `O=C(c1ccccc1)c1n[nH]c(-c2ccccc2)cc1=O`, the inhibition was 16.3% (active). The value for `COC1=C(Br)C(=O)c2ncccc2C1=O` was 64.7% (active); that for `NC1=C(Br)C(=O)c2ncccc2C1=O` was 50.8% (active). To `CCOC(=O)c1ccc(NC(=O)CSc2ccc(-c3ccccn3)nn2)cc1` belongs 31.3% (active); to `CC(C)(C=O)C1=CC(=O)c2ccccc2C1=O`, 41.2% (active); to `CCC1=NN2C(=N)/C(=C\c3ccc(OCc4cc(=O)n5nc(CC)sc5n4)c(OC)c3)C(=O)N=C2S1`, 22.8% (active). The value for `Cc1nc2c(O)c3c(c(O)c2nc1C)C1C=CC3CC1` was 89.5% (active). As to `COC1=CC(=O)c2c(ccc3ncnc(N)c23)C1=O`, the inhibition is 87.6% (active).

As for `Cn1c(SSc2ccc(-c3cccnc3)n2C)ccc1-c1cccnc1`, the inhibition was -248%. For the compound `COc1ccc(-c2nc3c(c(=O)n(C)c(=O)n3C)n2CC2CC(c3ccccc3)=NO2)cc1OC` (configuration not stated), the inhibition was -32.8%. In the case of `O=C1C(Cl)=C(Oc2ccccc2)C(=O)c2ccccc21`, the inhibition was 77.7% (active). The value for `O=C1C(Cl)=C(NCc2cccnc2)C(=O)c2ccccc21` was -45.1%.

Turning to `CCN(CC)C(=O)c1ccc(C(=O)c2c(C)cc(C)cc2C)cc1`, the inhibition is -40.1%. To `COP(=O)(OC)c1ccc(NCc2cc(O)ccc2O)cc1` belongs 53.1% (active); to `O=[N+]([O-])c1ccc(NN=Cc2ccc(O)cc2O)nc1`, 50.8% (active).
